An excerpt weighted towards active compounds, which were near 20% of everything screened.
Cycloheximide cs: counter-screen for Shiga toxin inhibitors: cycloheximide protein synthesis inhibition; cell reporter, cycloheximide protein synthesis inhibition counterscreen; max response, %; actives 12% (n = 300,000); AID 2314; in the data active = max response mostly above about 13%, no sharp cut-off; inactive = mostly below about 14%; note: read at 38.3 µM for the half of the compounds with a filed dose; 0% is about no effect
Pf growth 48h: inhibits P. falciparum growth in the first generation, 48 h. Potency, µM (top dose mostly 28.7 µM), for the others: at the highest dose activity change, negative = inhibition, hits mostly inhibitors. P. falciparum luciferase growth in erythrocytes, 48 h. actives 5.9% (n = 310,000); note: potency is the fitted concentration of half-maximal effect; % is set by controls: 0 for no effect and ±100 for the full control effect
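Parasite viability was followed by luminescence of a genomically integrated firefly luciferase. Cultures held 0.1% parasitemia at 2% hematocrit (final), incubated under 5% CO2 at 37 C.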
HCMV inh: blocks human cytomegalovirus replication; HFF cells, HCMV-luciferase reporter, 72 h; hits give low values; actives 4.5% (n = 410,000); activity change, negative = inhibition, % at 57.5 µM; in the data active = activity change below about -60%; inconclusive = no clear call, values can overlap the other calls; inactive = above about -39%; note: % is set by controls: 0 for no effect and ±100 for the full control effect
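Steps: HFFs plated, 16 h 37C; compounds added; HCMV-luciferase added to MOI 1 PFU/cell; 72 h 37C; OneGlo reagent, 5 min room temperature; luminescence read, normalized to controls.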
Shiga toxin inh: inhibitors of Shiga toxin in Vero cells; actives 9.2% (n = 290,000); AID 2315; Vero cells, Shiga toxin protein synthesis inhibition reporter; inhibition, % at 38.7 µM; in the data active = inhibition mostly above about 28%, no sharp cut-off; inactive = mostly below about 43%; note: 0% is about no effect
Pf growth 96h: P. falciparum growth inhibition at 96 hours; P. falciparum luciferase reporter growth, 96 h; actives 6.9% (n = 320,000); Potency, µM (highest dose often 28.7 µM), for inactives: at the top dose activity change, negative = inhibition, hits mostly inhibitors; note: potency is the fitted concentration of half-maximal effect; % is set by controls: 0 for no effect and ±100 for the full control effect
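Delayed-death screen, second-generation endpoint: infected erythrocytes, 2% hematocrit, 0.05% parasitemia final; 96 hours at 37 C, 5% CO2; luciferase detection reagent; luminescence decrease equals reduced growth.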
* hit, by the source's call; ? = inconclusive; . = not tested or not shown; [ ] = dose if it differs, or a comment. Unless noted, calls come from the whole dose curve; as a rule, active = well fitted inhibition curve with a large enough effect; inconclusive = small, poorly fitted or top-dose-only effect, or another doubt; inactive = no such curve, though single readings can be large or run the other way.

SMILES	Cycloheximide cs	Pf growth 48h	HCMV inh	Shiga toxin inh	Pf growth 96h
CN(c1ccccc1)S(=O)(=O)c1cccc(NC(=O)CN2CCc3ccccc3C2)c1	1	-21%	-15	-9	10µM*
CCc1nc(Nc2ccccc2OC)c2oc3ccccc3c2n1	9	?	29	20	?
C[C@H](C(=O)O)c1ccc2cc(O)ccc2c1	-3	.	.	20	.
CCCN(C(=O)c1cc(S(=O)(=O)N2CCc3ccccc32)cn1C)c1ccc(OCC)cc1	.	.	-75*	.	.
Cc1cccc(N(CC(O)Cn2c3ccccc3c3ccccc32)S(=O)(=O)c2ccc(F)cc2)c1 (stereo not given)	.	.	-107*	.	.
Cc1cccc(-n2c(C)nc3cc(C(=O)NCCC4=CCCCC4)ccc32)c1	.	.	11	.	.
CCc1nnc(NC(=O)CSc2nc(C)cc(C)c2C#N)s1	15*	115%[5.75 µM]	22	40	16%
CCN(CC)c1ccc(S(=O)(=O)N2CCCCC2)cc1NC(=O)C1CCC1	.	?	0	.	?
Cc1ccccc1C(=O)N1CCN(c2ccc(NC(=O)CSc3ccc(Cl)cc3)cc2)CC1	6	?	-71*	-9	?
COc1ccc(/C=C\C(=O)c2c(O)ccc3c(C)cc(=O)oc23)cc1	10	?	?	-33	.
COc1ccc(NC2=NCC(=O)N2Cc2cccs2)cc1	1	17%	-6	-14	18%
Nc1nncn1C(=O)CCc1ccccc1	9.3*	14%	42	20	.
CCOC(=O)Cn1nc(C)c2ccccc2c1=O	-3	16%	12	36	.
O=C(NCC1CCN(Cc2ccccc2Cl)CC1)c1cc2ccc3cccnc3c2[nH]1	.	.	-5	.	.
Cc1ccc(-c2nc(NC(=O)c3ccc(S(=O)(=O)N(CCC#N)CCC#N)cc3)sc2-c2ccccc2)cc1	9	-25%	11	-6	12µM*
O=C(Cc1ccc(Br)cc1)N1CCOCC1	11*	0%	-3	23	?
CCCn1cnc2cc(NCc3cccc(OC)c3)ccc21	24*	?	-1	35*	.
CCOC(=O)c1ccccc1NC(=O)CN(c1ccccc1C)S(C)(=O)=O	-4	.	19	-9	0%
CCCCCCN1C[C@H](n2cc(-c3ccc(F)cc3)nn2)[C@@H](O)C[C@@H]1c1ccc(OC)cc1	.	.	-8	.	.
Oc1ccc(-c2cn3ccccc3n2)cc1	23*	109%	72	25	309%
Cc1ccc(Nc2nc(N)c([N+](=O)[O-])c(N3CCCC(C)C3)n2)cc1C (stereo not given)	-1	?	-62*	-9	?
CCCn1c(=O)c2c(nc3n2CCCN3CCc2ccccc2)n(C)c1=O	-4	?	-62*	2	?
CCOc1cc(CNCC(C)C)c(Cl)cc1OCC(=O)Nc1ccccc1	8	?	-37	-8	-26%
COc1ccc(S(=O)(=O)Nc2ccc3c(c2)OCO3)cc1OC	1	20%	36	-10	?
CCOC(=O)c1cc(-c2nnc(-c3ccc(Oc4ccccc4)cc3)o2)c(C)nc1C	-4	14%	27	-15	?
SMILES	Cycloheximide cs	Pf growth 48h	HCMV inh	Shiga toxin inh	Pf growth 96h
O=C(Nc1ccccc1)Nc1sccc1-c1nc2ccccc2s1	17	?	-24	63*	?
COc1cc(NC(=O)C2CC(=O)N(Cc3ccco3)C2)cc(OC)c1 (stereo not given)	.	2%	11	.	14%
CCCOc1ccc(NC(=O)CC2C(=O)N(C)C(=S)N2Cc2cccs2)cc1 (stereo not given)	7	12µM*	-11	8	?
CN(C(=O)COC(=O)CSc1cc(Cl)ccc1Cl)c1c(N)n(Cc2ccccc2)c(=O)[nH]c1=O	.	-2%	57	.	9%
CC(=O)N1CCN(c2ccc(NC(=O)c3ccccc3)cc2)CC1	23*	54%	60	39*	?
Cc1nn(CC(=O)NCCC2=CCCCC2)c(C)c1[N+](=O)[O-]	.	?	-28	.	13%
O=C(c1cnc2ccccc2n1)N1CCN(c2ccc(C(F)(F)F)cn2)CC1	-2	17%	3	14	33%
COc1ccc(C(=O)NCCSC2CCCCC2)cc1	42*	31%	51	80*	132%
CCN(CC)c1ccc(C2Nc3cccc4cccc(c34)N2)cc1	25*	10µM*	11	24	?
COc1cccc(CNc2ccccn2)c1O	34*	16%	27	.	62%
O=C(NCCO)Nc1ccc(Cl)cc1	7	11%	-38	-7	8%
Cc1cccc(C(CC(=O)O)NC(=O)C(F)(F)F)c1 (stereo not given)	7	22%	-35	-2	7%
O=C(CNC(=O)c1ccc(Br)o1)NNC(=O)c1n[nH]c(=O)c2ccccc12	.	?	-16	.	?
CCN(CC)C(=O)c1[nH]cnc1C(=O)N[C@@H](Cc1ccccc1)C(=O)OCc1ccccc1	-2	-17%	-18	-11	1%
CC1CC1C(=O)OCC(=O)Nc1ccc(Cl)cn1 (stereo not given)	.	.	-26	.	.
Nc1nnc(SCc2ccc(F)cc2Cl)s1	31*	26%	38	47*	.
COc1ccc(-c2c([C@H]3[C@H]4C=CC[C@@H](C)[C@@H]4C(=O)N3Cc3ccccc3)ccc3ccccc23)cc1OC	2	2.3µM*	-84*	21	2.9µM*
COc1cc(C(=O)Nc2nc(C)c(Cc3ccc4c(c3)OCO4)s2)cc(OC)c1OC	0	?	-2	10	?
CCn1cnc2cc(NS(=O)(=O)c3ccc(C)cc3)ccc21	8	?	-38	58	.
Nc1ccc(Nc2nc3ccccc3[nH]2)cc1	6	?	12	-6	0%
Cc1ccc(NC(=O)N2CCCCCC2)c(C)c1	50*	67%	35	62*	19%
CCN1CCN(c2ccc(NC(=O)c3ccc4c(c3)OCO4)cc2)CC1	29*	68%	99	56*	.
Nc1cc(OC(=O)c2c(F)cccc2Cl)nn1S(=O)(=O)c1ccccc1	-1	23%	25	-7	10µM*
CC12COC3(C(=O)Nc4ccc5ccccc5c4)CC1CCC32C (stereo not given)	35*	121%	-17	122*	148%
COc1ccc(NC(=O)CN2CCC(C)CC2)c([N+](=O)[O-])c1	22*	65%	-35	33	82%
COc1ccc(CCN)cc1OC	-3	-18%	18	16	?
COc1ccc(C(CNC(=O)COc2ccccc2)N2CCCCC2)cc1 (stereo not given)	.	?	-14	.	15µM*
